Compounds with a hit are over-represented: about 2.8% of the library has one in this group of screens.
SENP8 block-1: SENP8 protease inhibitors, primary screen, biochemical, luminescence; Sentrin-specific protease 8 (Homo sapiens), Q96LD8; purified SENP8, Z-RLRGG-aminoluciferin cleavage; inhibition, % at 10 µM; 1.2% of 330,000 active; AID 2540, 2010; in the data active = inhibition above about 50%
SENP7 inh: SENP7 protease inhibitors, primary screen, biochemical, luminescence, uHTS; recombinant SENP7, Z-RLRGG-aminoluciferin luminescence, 40 min; Sentrin-specific protease 7 (Homo sapiens), Q9BQF6; 1.5% of 330,000 active; inhibition, % at 5 µM;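 active = inhibition above about 50% at the single test dose, limit read from the data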
SENP8 block-2: human SENP8 protease inhibitors, primary screen, biochemical, fluorescence, Nedd8 protein substrate, uHTS. Sentrin-specific protease 8 (Homo sapiens), Q96LD8. recombinant SENP8. inhibition, % at 20 µM. 0.64% of 360,000 active. AID 602440, 2012; in the data active = inhibition mostly above about 40%, no sharp cut-off; inactive = mostly below about 27%
SENP6 block: SENP6 protease inhibitors, primary screen, biochemical, luminescence, uHTS | Sentrin-specific protease 6 (Homo sapiens), Q9GZR1 | Recombinant SENP6 catalytic domain, aminoluciferin luminescence | inhibition, % at 10 µM | 1.8% of 330,000 active | AID 2599, 2010;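 active = inhibition above about 50% at the single tested dose, limit read from the data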
Target sequence (Q9GZR1 628-1112 limits assumed): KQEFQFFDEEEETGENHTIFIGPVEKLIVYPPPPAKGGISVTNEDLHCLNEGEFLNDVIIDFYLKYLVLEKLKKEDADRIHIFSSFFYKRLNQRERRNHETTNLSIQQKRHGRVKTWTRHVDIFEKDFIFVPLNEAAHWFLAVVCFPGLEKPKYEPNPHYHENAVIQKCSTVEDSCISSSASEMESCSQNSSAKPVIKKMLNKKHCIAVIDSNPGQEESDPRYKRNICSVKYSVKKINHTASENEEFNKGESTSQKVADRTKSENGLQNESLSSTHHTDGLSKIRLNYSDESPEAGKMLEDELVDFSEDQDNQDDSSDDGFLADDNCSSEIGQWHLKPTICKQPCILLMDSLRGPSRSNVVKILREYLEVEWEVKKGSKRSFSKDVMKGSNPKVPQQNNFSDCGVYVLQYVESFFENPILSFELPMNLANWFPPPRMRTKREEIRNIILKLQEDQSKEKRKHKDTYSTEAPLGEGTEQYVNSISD
HSP90 refold inh: HSP90 inhibitors, primary screen, cell lysate, luminescence. Heat shock protein HSP 90 (rabbit reticulocyte lysate; luciferase refolding). Rabbit reticulocyte lysate, luciferase refolding luminescence, 3 h. inhibition, % at 5.6 µM. 0.91% of 290,000 active. AID 1789, 2009;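 active = inhibition above the screen-wide mean plus 3 SD, computed separately per campaign, cut at about 16% in these data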;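 note: inhibitors lower the luminescence because luciferase stays unfolded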
Platelet DG rel: inhibitors of platelet dense granule secretion, primary screen, cell-based, MLPCN, human platelets; 0.22% of 300,000 active; human platelet-rich plasma, SFLLRN dense granule ATP release, luminescence; inhibition, %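 (compounds screened at 7.5 µM in platelet-rich plasma)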; AID 1663, 2009;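 active = mean replicate score, as percent of positive control, at or above 50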
SENP8 confirm: SENP8 protease inhibitors, retest, confirmation, biochemical, luminescence, single concentration; Recombinant SENP8, Z-RLRGG-aminoluciferin luminescence, 60 min; 40% of 6,200 active; AID 488912, 2010; inhibition, % at 12.5 µM; shares compounds with SENP7 inh;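 active = mean inhibition across replicates above about 50%, limit read from the data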
SENP6 conf: SENP6 protease inhibitors, confirmation, biochemical, luminescence, single concentration; shares compounds with SENP7 inh; recombinant SENP6, Z-RLRGG-aminoluciferin luminescence; inhibition, % at 12.5 µM; 58% of 6,200 active; AID 488915, 2010
SENP7 conf: SENP7 protease inhibitors, retest, confirmation, biochemical, luminescence, single concentration. AID 488917, 2010. shares compounds with SENP7 inh. inhibition, % at 12.5 µM. recombinant SENP7, Z-RLRGG-aminoluciferin luminescence, 40 min. 69% of 6,200 active
Casp3 select: caspase-3 protease inhibitors, confirmation, selectivity assay for SENP inhibitor project, biochemical, single concentration; shares compounds with SENP7 inh; purified caspase-3, Z-DEVD-aminoluciferin luminescence, 60 min; inhibition, % at 12.5 µM; 60% of 6,200 active; AID 488918, 2010;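 active = mean inhibition above about 50%, limit read from the data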
Luc interf: interferes with luciferase luminescence in SENP counter-screen; Pre-incubated SENP8/Z-RLRGG-aminoluciferin, luciferase luminescence interference; inhibition, % at 12.5 µM; shares compounds with SENP7 inh; 39% of 6,200 active;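 active = mean inhibition above about 50% when retested at one dose, limit read from the data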
Each line names hits and unclear results; the compound was inactive in the other large screens (follow-up assays come after a bar, where shown).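 Rule for the calls, unless noted: active = mean inhibition above about 50% in the one-dose retest (limit read from the data); inactive = the rest.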

O=C(Nc1nc2c(s1)CCCC2)c1ccc(Br)o1	SENP8 block-1 85.7, SENP7 inh 87.7, SENP6 block 91.2, HSP90 refold inh 16.4 | SENP8 confirm 90.4 | SENP6 conf 90.6 | SENP7 conf 99.1 | Casp3 select 90.9 | Luc interf 87.2
COc1ccc(-n2ncc3c(SCC(=O)N4CCN(c5ccccc5OC)CC4)ncnc32)cc1	SENP8 block-1 69 | SENP8 confirm inactive | SENP6 conf inactive | SENP7 conf inactive | Casp3 select inactive | Luc interf inactive
C(=N\NC1=Nc2cccc3cccc1c23)/c1ccccc1	SENP6 block 61.8 | SENP8 confirm inactive | SENP6 conf inactive | SENP7 conf 83.4 | Casp3 select inactive | Luc interf inactive
Cc1c(C#N)c(O)n(CCO)c(=O)c1N=Nc1ccc(S(N)(=O)=O)cc1	none
CCCN(Cc1cc(=O)[nH]c2ccccc12)C(=O)CC	SENP6 block 97.7 | SENP8 confirm inactive | SENP6 conf inactive | SENP7 conf inactive | Casp3 select inactive | Luc interf inactive
Oc1ccc(-c2csc(NCc3ccco3)n2)cc1	none
COc1ccc(NC(=O)c2cccc(Oc3ccccc3)c2)cn1	SENP7 inh 62, SENP6 block 72 | SENP8 confirm 52 | SENP6 conf 52 | SENP7 conf 83 | Casp3 select inactive | Luc interf inactive
O=C(/C(=N/N=C/c1ccc(O)c(O)c1O)c1ccccc1)c1ccccc1	none
O=C1/C(=C/c2ccco2)CCC1C1CCCC1 (stereo not given)	SENP8 block-1 77, SENP7 inh 73, SENP6 block 92 | SENP8 confirm inactive | SENP6 conf 77 | SENP7 conf 95 | Casp3 select 57 | Luc interf inactive
CC1(C)CNC(=O)c2sc(NC(=O)c3ccccc3)nc2C1	none
O=C(COc1ccccc1)OCc1cc(-c2ccco2)on1	none (no result: HSP90 refold inh, Platelet DG rel)
CCOC(=O)C1=CCN(S(=O)(=O)c2ccc(C)cc2)[C@H]1c1ccccc1Cl	none (no result: SENP8 block-1, SENP7 inh, SENP6 block, HSP90 refold inh, Platelet DG rel)
CCC(=O)N1CCc2cc(S(=O)(=O)CCC(=O)NCCc3ccccc3)ccc21	none
CC(C)n1c(/N=C/c2c[nH]c3ccccc23)nc2ccccc21	none
CCc1ccc2oc(-c3ccc(NC(C)=O)cc3)nc2c1	SENP8 block-1 72.4, SENP7 inh 78.1, SENP6 block 75.1 | SENP8 confirm inactive | SENP6 conf 78.8 | SENP7 conf 95.9 | Casp3 select inactive | Luc interf inactive
CC(=O)c1c2c3c(cccc3n(C)c1=O)C(=O)c1ccccc1-2	none (no result: SENP8 block-2)
COc1cc2ccccc2cc1C(=O)Nc1cc(C)ccn1	none
O=C1Nc2cccnc2Sc2ccccc21	none
Cc1ccc(C(=O)Nc2ccc(-c3csc(C)n3)cc2)cc1	none
CCOC(=O)C1CC2=C(CC(C)(C)CC2=O)N(CCOC)C1=O (stereo not given)	none (no result: SENP8 block-1, SENP7 inh, SENP6 block, HSP90 refold inh, Platelet DG rel)
c1ccc2[nH]c(SCc3ccc(-c4nnco4)cc3)nc2c1	SENP7 inh 71, SENP6 block 72 | SENP8 confirm 64 | SENP6 conf 61 | SENP7 conf 88 | Casp3 select 81 | Luc interf 75
Cc1cccc(C(=O)NCC(=O)OCC(=O)c2ccc(C)s2)c1	none (no result: HSP90 refold inh, Platelet DG rel)
Cc1ccc(Nc2n[nH]c(C)c2[N+](=O)[O-])cc1C	SENP6 block 58 | SENP8 confirm inactive | SENP6 conf inactive | SENP7 conf 84 | Casp3 select 53 | Luc interf inactive
Nc1cccc(-c2cn3cc(C(F)(F)F)cc(Cl)c3n2)c1	SENP8 block-1 70.5, SENP7 inh 85.7, SENP6 block 81.5 | SENP8 confirm 83.5 | SENP6 conf 83.9 | SENP7 conf 97.2 | Casp3 select 85.8 | Luc interf 86.1
O=C1C=C(Nc2ccccc2)c2ccccc2C1=O	SENP8 block-1 73, SENP6 block 81, HSP90 refold inh 17 | SENP8 confirm inactive | SENP6 conf 87 | SENP7 conf 72 | Casp3 select inactive | Luc interf inactive
COc1cccc(NC(=O)c2ccccc2C(F)(F)F)c1	none
O=C(CSc1ccccn1)N/N=C/c1cc([N+](=O)[O-])ccc1O	SENP8 block-2 26.8, SENP6 block 52.2 | SENP8 confirm inactive | SENP6 conf inactive | SENP7 conf 65.2 | Casp3 select 57.9 | Luc interf inactive
N/C(=N\OC(=O)c1ccc(Cl)c(Cl)c1)c1cccnc1	SENP7 inh 64, SENP6 block 67 | SENP8 confirm inactive | SENP6 conf inactive | SENP7 conf inactive | Casp3 select inactive | Luc interf inactive
CCN(CC)CCCNc1ccc(-c2nnc(-c3ccc(OCC(C)C)cc3)o2)cn1	none
Nc1cnc(Br)cc1Br	none
Cc1ccc(/C=N/Nc2nc3ccccc3[nH]2)s1	SENP8 block-1 56, SENP6 block 56 | SENP8 confirm 68 | SENP6 conf 61 | SENP7 conf 84 | Casp3 select inactive | Luc interf 71
CCOc1ccc(N/C(N)=N/c2nc(CSc3nnc(C)s3)cc(=O)[nH]2)cc1	SENP6 block 54.7 | SENP8 confirm inactive | SENP6 conf inactive | SENP7 conf inactive | Casp3 select inactive | Luc interf inactive
O=C(C=Cc1ccccc1)Nc1ccccc1	none (no result: SENP8 block-1, SENP7 inh, SENP6 block, HSP90 refold inh, Platelet DG rel)
Cc1ccc(C)c(S(=O)(=O)N2CCCOC2CNC(=O)C(=O)NC2CC2)c1 (stereo not given)	none
